# Assay results from the supplement of paper PMC8728848.
# This is one part of a sample in which the strongest signals are shown more often than they occur.
# Key:
# Experiment in all cases: glycan array binding signal (z-score within array); higher = stronger binding
# Settings in all cases: glycan notation: IUPAC condensed, linker removed; mutation: D57L
# [1] = target: Fuc(a1-2)Gal(b1-3)GlcNAc(b1-2)Man(a1-3)[Fuc(a1-2)Gal(b1-3)GlcNAc(b1-2)Man(a1-6)]Man(b1-4)GlcNAc(b1-4)GlcNAc
# Procedure, shortened: (§1)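 Glycan array data were curated from 3228 arrays in the Consortium for Functional Glycomics database and kept only where the protein sequence was available. Glycan names were converted to IUPAC-condensed notation, and columns mapping to the same glycan were averaged. The binding signal is a within-array Z-score, averaged across arrays of the same protein sequence at different concentrations or buffers and across linkers. Negative Z-scores can be read as non-binding.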
# [2] = target: Fuc(a1-2)Gal(b1-3)GlcNAc(b1-3)Gal(b1-4)Glc
# Procedure, shortened: as §1
# [3] = target: Fuc(a1-2)Gal(b1-3)GlcNAc(b1-3)[Gal(b1-4)GlcNAc(b1-6)]Gal(b1-4)Glc
# Procedure, shortened: as §1
# [4] = target: Fuc(a1-2)Gal(b1-3)GlcNAc(b1-3)[Neu5Ac(a2-6)Gal(b1-4)GlcNAc(b1-6)]Gal(b1-4)Glc
# Procedure, shortened: as §1
# [5] = target: Fuc(a1-2)Gal(b1-4)Fuc(a1-3)]GlcNAc(b1-2)Man(a1-3)[Fuc(a1-2)Gal(b1-4)[Fuc(a1-3)]GlcNAc(b1-2)Man(a1-6)]Man(b1-4)GlcNAc(b1-4)GlcNAc
# Procedure, shortened: as §1
# [6] = target: Fuc(a1-2)Gal3S(b1-4)GlcNAc
# Procedure, shortened: as §1
# [7] = target: Fuc(a1-2)Gal6S(b1-3)GlcNAc6S
# Procedure, shortened: as §1
# [8] = target: Fuc(a1-2)[Gal(a1-3)]Gal(b1-3)GalNAc(b1-3)Gal(a1-4)Gal(b1-4)Glc
# Procedure, shortened: as §1
# [9] = target: Fuc(a1-2)[Gal(a1-3)]Gal(b1-4)GlcNAc(b1-2)Man(a1-3)[Fuc(a1-2)[Gal(a1-3)]Gal(b1-4)GlcNAc(b1-2)Man(a1-6)]Man(b1-4)GlcNAc(b1-4)[Fuc(a1-6)]GlcNAc
# Procedure, shortened: as §1
# [10] = target: Fuc(a1-2)[Gal(a1-3)]Gal(b1-4)GlcNAc(b1-6)GalNAc
# Procedure, shortened: as §1
# [11] = target: Fuc(a1-3)[Gal3S(b1-4)]GlcNAc6S
# Procedure, shortened: as §1
# [12] = target: Gal(a1-3)GalNAc
# Procedure, shortened: as §1
# [13] = target: Gal(b1-3)GalNAc(b1-4)Gal(b1-4)Glc
# Procedure, shortened: as §1
# [14] = target: Gal(b1-3)GlcNAc(b1-3)Gal(b1-4)GlcNAc
# Procedure, shortened: as §1
# [15] = target: Gal(b1-3)[Fuc(a1-4)]GlcNAc(b1-2)Man(a1-3)[Gal(b1-3)[Fuc(a1-4)]GlcNAc(b1-2)Man(a1-6)]Man(b1-4)GlcNAc(b1-4)[Fuc(a1-6)]GlcNAc
# Procedure, shortened: as §1
# [16] = target: Gal(b1-4)GlcNAc(a1-6)Gal(b1-4)GlcNAc
# Procedure, shortened: as §1
# [17] = target: Gal(b1-4)GlcNAc(b1-2)Man(a1-3)[Man(a1-6)]Man(b1-4)GlcNAc(b1-4)GlcNAc
# Procedure, shortened: as §1
# [18] = target: Gal(b1-4)GlcNAc(b1-2)Man(a1-6)Man(b1-4)GlcNAc(b1-4)GlcNAc
# Procedure, shortened: as §1
# [19] = target: Gal(b1-4)GlcNAc(b1-3)Gal(b1-4)GlcNAc(b1-2)[Gal(b1-4)GlcNAc(b1-3)Gal(b1-4)GlcNAc(b1-6)]Man(a1-6)[Gal(b1-4)GlcNAc(b1-3)Gal(b1-4)GlcNAc(b1-2)Man(a1-3)]Man(b1-4)GlcNAc(b1-4)GlcNAc
# Procedure, shortened: as §1
# [20] = target: Gal(b1-4)GlcNAc(b1-3)Gal(b1-4)GlcNAc(b1-3)Gal(b1-4)GlcNAc(b1-2)Man(a1-3)[Gal(b1-4)GlcNAc(b1-3)Gal(b1-4)GlcNAc(b1-3)Gal(b1-4)GlcNAc(b1-2)Man(a1-6)]Man(b1-4)GlcNAc(b1-4)[Fuc(a1-6)]GlcNAc
# Procedure, shortened: as §1
# [21] = target: Gal(b1-4)GlcNAc(b1-3)Gal(b1-4)GlcNAc(b1-3)Gal(b1-4)GlcNAc(b1-3)Gal(b1-4)GlcNAc(b1-3)Gal(b1-4)GlcNAc(b1-2)Man(a1-3)[Gal(b1-4)GlcNAc(b1-3)Gal(b1-4)GlcNAc(b1-3)Gal(b1-4)GlcNAc(b1-3)Gal(b1-4)GlcNAc(b1-3)Gal(b1-4)GlcNAc(b1-2)Man(a1-6)]Man(b1-4)GlcNAc(b1-4)[Fuc(a1-6)]GlcNAc
# Procedure, shortened: as §1
# [22] = target: Gal(b1-4)GlcNAc(b1-3)[GlcNAc(b1-6)]Gal(b1-4)GlcNAc
# Procedure, shortened: as §1
# [23] = target: Gal3S(b1-3)GalNAc
# Procedure, shortened: as §1
# [24] = target: Gal3S6S(b1-4)GlcNAc6S
# Procedure, shortened: as §1
# [25] = target: Gal6S(b1-4)Glc
# Procedure, shortened: as §1
# [26] = target: Gal6S(b1-4)GlcNAc
# Procedure, shortened: as §1
# [27] = target: Glc(a1-6)Glc(a1-6)Glc
# Procedure, shortened: as §1
# [28] = target: Glc(a1-6)Glc(a1-6)Glc(a1-6)Glc
# Procedure, shortened: as §1
# [29] = target: GlcNAc(b1-2)[GlcNAc(b1-4)]Man(a1-3)[GlcNAc(b1-2)Man(a1-6)]Man(b1-4)GlcNAc(b1-4)GlcNAc
# Procedure, shortened: as §1
binder,measurement,setting,value
PNGase F (Flavobacterium meningosepticum) (protein) GIPAPADNTVNIKTFDKVKNAFGDGLSQSAEGTFTFPADVTAVKTIKMFIKNECPNKTCLEWDRYANVYVKNKTTGEWYEIGRFITPYWVGTEKLPRGLEIDVTDFKSLLSGNTELKIYTETWLAKGREYSVDFDIVYGTPDYKYSAVVPVVQYNKSSIDGVPYGKAHTLALKKNIQLPTNTEKAYLRTTISGWGHAKPYDAGSRGCAEWCFRTHTIAINNSNTFQHQLGALGCSANPINNQSPGNWTPDRAGWCPGMAVPTRIDVLNNSLIGSTFSYEYKFQNWTNNGTNGDAFYAISSFVIAKSNTPISAPVVTNLDPHHHHHH,glycan array binding signal (z-score),[1],3.35
same,glycan array binding signal (z-score),[2],-0.517
same,glycan array binding signal (z-score),[3],0.038
same,glycan array binding signal (z-score),[4],-0.604
same,glycan array binding signal (z-score),[5],7.24
same,glycan array binding signal (z-score),[6],-0.942
same,glycan array binding signal (z-score),[7],4.52
same,glycan array binding signal (z-score),[8],-0.247
same,glycan array binding signal (z-score),[9],1.68
same,glycan array binding signal (z-score),[10],1.12
same,glycan array binding signal (z-score),[11],-0.29
same,glycan array binding signal (z-score),[12],-0.507
same,glycan array binding signal (z-score),[13],-0.31
same,glycan array binding signal (z-score),[14],-0.079
same,glycan array binding signal (z-score),[15],4.53
same,glycan array binding signal (z-score),[16],-1.25
same,glycan array binding signal (z-score),[17],2.77
same,glycan array binding signal (z-score),[18],0.974
same,glycan array binding signal (z-score),[19],3.43
same,glycan array binding signal (z-score),[20],0.367
same,glycan array binding signal (z-score),[21],0.345
same,glycan array binding signal (z-score),[22],3.02
same,glycan array binding signal (z-score),[23],-0.275
same,glycan array binding signal (z-score),[24],3.81
same,glycan array binding signal (z-score),[25],0.11
same,glycan array binding signal (z-score),[26],-0.941
same,glycan array binding signal (z-score),[27],0.269
same,glycan array binding signal (z-score),[28],1.14
same,glycan array binding signal (z-score),[29],-0.836
